BAZ2B block = qHTS Assay for Inhibitors of BAZ2B. Bromodomain adjacent to zinc finger domain protein 2B (Homo sapiens), Q9UIF8. AlphaScreen BAZ2B-H3K14Ac peptide displacement. Potency, µM (titrated, usually from 114 µM), hits mostly inhibitors. 4.4% of 360,000 active; also: nearly all actives have a fitted effect of over 60% in size
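Inhibition is scored as reduced AlphaScreen emission. The BAZ2B/b-H3(5-23)K14Ac complex (50 nM each) in PBS pH 7.4, 0.01% Tween-20 meets compound (up to 110 uM) for 30 min at RT before bead addition.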
JMJD2A Tudor = qHTS Assay for Inhibitors of JMJD2A-Tudor Domain; Lysine-specific demethylase 4A (Homo sapiens), O75164; AlphaScreen JMJD2A-Tudor / H3K4me3 peptide binding; Potency, µM (top dose mostly 114 µM), most hits filed as inhibitors; 4.4% of 390,000 active; also: nearly all actives have a fitted effect of over 50% in size
HP1b chromo inh = HTS for Inhibitors of HP1-beta Chromodomain Interactions with Methylated Histone Tails | Chromobox protein homolog 1 (Homo sapiens), P83916 | AlphaScreen HP1-beta / biotin-H3K9me3 peptide binding | Potency, µM (series often up to 114 µM), most hits filed as inhibitors | 0.56% of 390,000 active | AID 540317, 2011; also: nearly all actives have a fitted effect of over 70% in size
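AlphaScreen: HP1-beta (50 nM) preformed 30 min with biotin-H3(1-18)K9me3 peptide (50 nM) in PBS pH 7.4, 0.01% Tween-20. Compound added for 30 min at RT, then streptavidin donor/nickel chelate acceptor beads (10 ug/mL) for 30 min.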
VDR inh = Inhibitors of the vitamin D receptor (VDR): qHTS; AID 504847, 2011; VDR-SRC2-3 peptide fluorescence polarization, 2 h; Potency, µM, usual class: inhibitors; 0.93% of 400,000 active
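Signal is fluorescence polarization, reporting how far test compounds block the interaction of VDR with the SRC2-3 coregulator peptide after a 2 h room-temperature incubation.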
PLK1 PBD block = qHTS for Inhibitors of PLK1-PDB (polo-like kinase 1 - polo-box domain): Primary Screen; Potency, µM, actives largely listed as inhibitors; Plk1 PBD binding of FITC phosphopeptide, fluorescence polarization; Serine/threonine-protein kinase PLK1 (Homo sapiens), P53350; 2.8% of 360,000 active; also: series mostly up to about 57 µM; nearly all actives have a fitted effect of over 65% in size
Target sequence (P53350 whole entry, looked up, the tested form may be a part): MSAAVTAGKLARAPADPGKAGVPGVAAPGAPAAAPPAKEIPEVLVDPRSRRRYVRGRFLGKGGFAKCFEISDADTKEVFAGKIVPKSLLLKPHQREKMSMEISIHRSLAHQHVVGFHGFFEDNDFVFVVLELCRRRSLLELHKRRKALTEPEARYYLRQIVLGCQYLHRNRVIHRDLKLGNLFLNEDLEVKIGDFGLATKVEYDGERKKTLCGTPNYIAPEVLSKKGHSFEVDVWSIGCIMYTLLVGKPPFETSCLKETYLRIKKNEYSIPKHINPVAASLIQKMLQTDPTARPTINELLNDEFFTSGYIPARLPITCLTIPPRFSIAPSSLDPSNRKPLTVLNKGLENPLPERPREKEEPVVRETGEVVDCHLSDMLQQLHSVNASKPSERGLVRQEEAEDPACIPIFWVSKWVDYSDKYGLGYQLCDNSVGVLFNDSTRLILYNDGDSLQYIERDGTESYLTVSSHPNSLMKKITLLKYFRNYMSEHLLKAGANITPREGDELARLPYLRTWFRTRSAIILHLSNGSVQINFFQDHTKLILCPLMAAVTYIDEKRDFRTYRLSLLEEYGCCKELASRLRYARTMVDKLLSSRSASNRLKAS
G9a inh = qHTS Assay for Inhibitors of Histone Lysine Methyltransferase G9a. G9a H3K9 monomethylation, AlphaScreen, 2 h. Potency, µM (top dose mostly 102 µM), actives largely listed as inhibitors. 8.8% of 350,000 active. AID 504332, 2011; also: nearly all actives have a fitted effect of over 75% in size
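AlphaScreen read-out: biotin-H3K9 peptide (500 nM) methylation by 20 nM enzyme with 20 uM SAM, 2 h at room temperature after 15 min compound preincubation; anti-monomethyl H3K9 antibody plus donor/acceptor beads, 10 min dark.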
Numbers stand for hits; [ ] = dose if it differs, or a comment. Hits are enriched below; roughly 11% of the tested compounds scored in any of these assays. Calls follow the shape of the dose curve; as a rule, active = well fitted curve in the direction sought with a large enough effect; inconclusive = small, poorly fitted or top-dose-only effect, or another doubt; inactive = no such curve, though single readings can be large; an effect the other way counts as inactive or inconclusive.

What do the screens show for `Cc1cccn2cc(COc3cccc([N+](=O)[O-])c3)nc12`?
BAZ2B block: inactive; JMJD2A Tudor: inactive; HP1b chromo inh: inactive; VDR inh: inactive; PLK1 PBD block: inactive; G9a inh: inactive

What do the screens show for `CC(C)c1nc(=S)n(-c2ccccc2)[nH]1`?
BAZ2B block: inactive; JMJD2A Tudor: 6.3µM; HP1b chromo inh: inactive; VDR inh: inactive; PLK1 PBD block: inactive; G9a inh: 10µM

What do the screens show for `Cc1ccsc1C(=O)N1CCCC(CCC(=O)N2CCN(c3ccccn3)CC2)C1` (stereo not drawn)?
BAZ2B block: inactive; JMJD2A Tudor: inactive; HP1b chromo inh: inactive; VDR inh: inactive; PLK1 PBD block: inactive; G9a inh: inactive

How did COc1ccc(NC2SC(=O)N(CC(=O)O)C2=O)cc1 (stereo not drawn) do in these assays?
BAZ2B block: inactive; JMJD2A Tudor: 79.4µM; HP1b chromo inh: inactive; VDR inh: inactive; PLK1 PBD block: inactive; G9a inh: 39.8µM

What do the screens show for `Cc1ccc2c(c1)C(C)(C)[C@]1(C)NC(=O)CCN21`?
BAZ2B block: inconclusive; JMJD2A Tudor: inactive; HP1b chromo inh: inactive; VDR inh: inactive; PLK1 PBD block: inactive; G9a inh: inconclusive

What do the screens show for `Cc1ccc(S(=O)(=O)Nc2ccc(-c3ccc(N4CCCCCC4)nn3)cc2)cc1C`?
BAZ2B block: inactive; JMJD2A Tudor: inactive; HP1b chromo inh: inactive; VDR inh: inactive; G9a inh: inactive

Results for Cc1cccc(N2CCN(C(=O)c3ccc4nc(N5CCCCC5)sc4c3)CC2)c1C ?
BAZ2B block: inactive; JMJD2A Tudor: inactive; HP1b chromo inh: inactive; VDR inh: inactive; PLK1 PBD block: inactive; G9a inh: inactive

Results for COc1cc(NC(=O)Cn2cnc3sc(C)c(S(=O)(=O)N4CCC(C)CC4)c3c2=O)cc(OC)c1OC ?
BAZ2B block: inactive; JMJD2A Tudor: inactive; HP1b chromo inh: inactive; VDR inh: inactive; G9a inh: inactive

Results for O=C(O)c1cccc(N2C(=O)c3ccc(C(=O)c4cccc([N+](=O)[O-])c4)cc3C2=O)c1 ?
BAZ2B block: inactive; JMJD2A Tudor: inactive; HP1b chromo inh: inactive; VDR inh: inactive; PLK1 PBD block: inactive; G9a inh: 56.2µM

What do the screens show for `CC1=C(C(=O)N2CCN(c3cccc(C)c3C)CC2)C2(CCCCC2)OC1=O`?
BAZ2B block: 79.4µM; JMJD2A Tudor: inactive; HP1b chromo inh: inactive; VDR inh: inactive; G9a inh: inactive

Results for Cc1ccc(/C=N/N2CCN(Cc3ccccc3)CC2)o1 ?
BAZ2B block: inconclusive; JMJD2A Tudor: inactive; HP1b chromo inh: inactive; VDR inh: inactive; PLK1 PBD block: inactive; G9a inh: 20µM

What do the screens show for `Cc1cc(=O)n(Cc2c(F)cccc2Cl)c2c1c(C)nn2C`?
BAZ2B block: inactive; JMJD2A Tudor: inactive; HP1b chromo inh: inactive; VDR inh: inactive; G9a inh: inactive

Results for N#CC1=C(N)N(c2ccccc2)C(c2cccc([N+](=O)[O-])c2)C1(C#N)C#N (stereo not drawn) ?
BAZ2B block: inconclusive; JMJD2A Tudor: inconclusive; HP1b chromo inh: inactive; VDR inh: inactive; PLK1 PBD block: inconclusive; G9a inh: 45µM

Results for CN(C)CCCNCCCNC(=O)/C(=N\O)c1ccccc1 ?
BAZ2B block: inactive; JMJD2A Tudor: inconclusive; HP1b chromo inh: inactive; VDR inh: inactive; PLK1 PBD block: inactive; G9a inh: 50µM

Results for Cc1nnc(NC(=O)CCS(=O)(=O)Cc2ccccc2)s1 ?
BAZ2B block: inactive; JMJD2A Tudor: inactive; HP1b chromo inh: inactive; VDR inh: inactive; PLK1 PBD block: inconclusive; G9a inh: inconclusive

How did FC(F)(F)c1ccccc1-c1cncnc1NCc1ccccc1 do in these assays?
VDR inh: inconclusive; G9a inh: inactive[0.501 µM]

What do the screens show for `Cc1nc2ccccc2nc1OCC(=O)NCc1ccc2c(c1)OCO2`?
BAZ2B block: inactive; JMJD2A Tudor: inconclusive; HP1b chromo inh: inactive; VDR inh: inactive; PLK1 PBD block: 2.7µM; G9a inh: inactive

What do the screens show for `O=C(CNc1cc(S(=O)(=O)N2CCOCC2)ccc1N1CCCC1)N1CCc2ccccc21`?
BAZ2B block: inconclusive; JMJD2A Tudor: inconclusive; HP1b chromo inh: inactive; VDR inh: inactive; PLK1 PBD block: inactive; G9a inh: 35µM

Results for C[n+]1ccc(C(=O)Nc2ccccc2Cl)cc1 ?
BAZ2B block: inconclusive; JMJD2A Tudor: inconclusive; HP1b chromo inh: inactive; VDR inh: inactive; PLK1 PBD block: inactive; G9a inh: 25µM

Results for CCCOc1cccc(C2C(C(=O)c3ccc(C)o3)=C(O)C(=O)N2CCN2CCOCC2)c1 (stereo not drawn) ?
BAZ2B block: inactive; JMJD2A Tudor: inactive; HP1b chromo inh: inactive; VDR inh: inactive; PLK1 PBD block: inactive; G9a inh: 44.7µM

How did CN(C)c1ccc(S(=O)(=O)N2CCCCC2)cc1NC(=O)C1=NN(c2ccccc2)C(=O)CC1 do in these assays?
BAZ2B block: inactive; JMJD2A Tudor: inactive; HP1b chromo inh: inactive; VDR inh: inactive; PLK1 PBD block: inactive; G9a inh: inactive

How did O=C(O)C1CCCCC1C(=O)NCc1ccc(Cl)c(Cl)c1 (stereo not drawn) do in these assays?
BAZ2B block: inactive; JMJD2A Tudor: inactive; HP1b chromo inh: inactive; VDR inh: inactive; PLK1 PBD block: 30µM; G9a inh: inactive

What do the screens show for `CCOc1ccc(N2CC(C(=O)Nc3ccc(S(=O)(=O)Nc4nccs4)cc3)CC2=O)cc1` (stereo not drawn)?
BAZ2B block: inactive; JMJD2A Tudor: inactive; HP1b chromo inh: inactive; VDR inh: inactive; PLK1 PBD block: inactive; G9a inh: inconclusive

What do the screens show for `COc1ccc(C(CCN2CCOCC2)c2c(OC)cc(OC)c3ccc(=O)oc23)cc1` (stereo not drawn)?
JMJD2A Tudor: inactive; HP1b chromo inh: inactive; VDR inh: inactive; PLK1 PBD block: inactive

How did COc1ccc(-c2ccc(CN3C(C)C(=O)N(Cc4cn(CCC5OCCO5)nn4)CCS3(=O)=O)cc2)cc1 (stereo not drawn) do in these assays?
PLK1 PBD block: 42.3µM

How did COc1cc(-c2nc3ccccn3c2N)ccc1O do in these assays?
BAZ2B block: inactive; JMJD2A Tudor: inactive; HP1b chromo inh: inactive; VDR inh: inactive; PLK1 PBD block: inactive; G9a inh: 50.1µM

High-throughput results (PubChem BioAssay)
